Several values for one entry are separate records, joined by “and”; a condition that tells them apart may be missing. Equal entries are not always repeated. Hit rate of the full screen: of about 16,000 compounds, about 2,600 (16%) were called active. Another 20% or so got no clear call; they are omitted. Calls follow the shape of the dose curve; as a rule, active = well fitted curve in the direction sought with a large enough effect; inconclusive = small, poorly fitted or top-dose-only effect, or effect the other way; inactive = no such curve, though single readings can be large or run the other way. A selection follows. The source holds several records for some structures; these can differ, active in one and inactive in another.
These compounds were tested against Cytochrome P450 2D6 (Homo sapiens) (UniProt P10635) (assay: Cytochrome panel assay with activity outcomes). Conditions: recombinant CYP, pro-luciferin dealkylation, luminescence, p450-cyp2d6; series mostly up to 57.1 µM.
Sequence of Cytochrome P450 2D6 (Homo sapiens) (P10635 whole entry, looked up): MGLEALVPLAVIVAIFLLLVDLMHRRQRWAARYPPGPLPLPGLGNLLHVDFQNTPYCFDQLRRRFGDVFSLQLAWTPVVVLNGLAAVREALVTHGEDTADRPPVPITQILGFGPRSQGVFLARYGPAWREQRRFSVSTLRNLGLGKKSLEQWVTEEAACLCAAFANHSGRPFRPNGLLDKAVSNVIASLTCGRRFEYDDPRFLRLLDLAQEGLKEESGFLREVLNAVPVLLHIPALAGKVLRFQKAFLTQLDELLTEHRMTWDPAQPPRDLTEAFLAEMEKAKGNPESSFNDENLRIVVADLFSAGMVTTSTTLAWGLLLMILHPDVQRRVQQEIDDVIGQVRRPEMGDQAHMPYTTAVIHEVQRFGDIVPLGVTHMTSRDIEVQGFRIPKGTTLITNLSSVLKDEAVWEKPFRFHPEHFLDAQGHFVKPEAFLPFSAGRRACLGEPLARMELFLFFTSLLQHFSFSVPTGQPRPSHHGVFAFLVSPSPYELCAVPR
% is scaled to controls: 0 for no effect and ±100 for the full control effect.

Compound | AC50 | activity, negative = inhibition
CSc1ccc2c(c1)N(CCCN(C)C)c1ccccc1S2 | 0.501 µM (active) | 
COc1ccc(-c2cc(C(F)(F)F)nc(NCc3cccnc3)n2)cc1 | 31.6 µM (active) | 
CCn1c(-c2ccccc2Cl)nn(CC(=O)Nc2ccc(OC)cc2)c1=S | inactive | 
CCN(CC)S(=O)(=O)c1cc(C(=O)OC)ccc1Cl | inactive | 
CCn1c2ccccc2c2cc(NC(=O)C(C)Oc3ccc(OC)cc3)ccc21 (stereo not given) | inactive | 
COCCn1c(=O)c(-c2ccc(OC)cc2)nc2cnc(Nc3cccc(OC)c3)nc21 | inactive | 
O=C(Oc1ccccc1N1C(=O)C2CCCCC2C1=O)c1ccccc1 (stereo not given) | inactive | 
CC(C)Cc1nnc(NC(=O)c2ccc([N+](=O)[O-])cc2)s1 | inactive | 
CC(C)CCNC1=NCCCCC1 | 12.6 µM (active) | 
Cc1ccc(S(=O)(=O)CCc2nnc(NC(=O)COc3cccc(C)c3)s2)cc1 | inactive | 
CC(=O)C1=C(O)C=C(c2ccco2)CC1c1ccco1 (stereo not given) | inactive | 
Cc1ccc(C(=O)NC2CCCCC2)cc1 | inactive | 
CSC1=N/C(=C\c2ccc(Br)o2)C(=O)S1 | inactive | 
CO[C@H]1COC(=O)[C@H](Cc2ccccc2)NC(=O)C/C=C\[C@@H](C)[C@H](OC)COC(=O)C/C=C\[C@@H]1C |  | 11.3% [at 11.4 µM] (inactive)
Clc1ccccc1-c1nc(NCc2cccnc2)c2ccccc2n1 | 20 µM (active) | 
CS(=O)(=O)N1CCC2(CC1)CN(C(c1ccccc1)c1ccccc1)C2 | 2.51 µM (active) | 
CC1=CC(=O)CC(C)(C)[C@]1(O)/C=C\C(C)=C\C(=O)O |  | 11.4% [at 11.4 µM] (inactive)
CCCn1nc2cc(C(=O)NCc3ccc(C)cc3)ccc2c1OC | inactive | 
CC[C@H]1C(=O)OC[C@H]1Cc1cncn1C | inactive | 
CCCNC(=O)Nc1ccc2c(c1)nc(C)n2C | inactive | 
Clc1ccccc1-c1nc(N/N=C/c2cccnc2)c2ccccc2n1 | inactive | 
c1ccc([C@H](CCN2CCCC2)c2ccccn2)cc1 |  | 12% [at 11.4 µM] (inactive)
COc1ccc(O[C@H]2C=C[C@@H](c3ccccc3)O[C@@H]2CO/N=C(\C)CCN2CCc3nc(-c4ccccc4)c(-c4ccccc4)cc3C2)cc1 |  | -14.1% [at 11.4 µM] (inactive)
CC1=CC=CN2CC(O)CN=C12 (stereo not given) | inactive | 

Compound | AC50 | activity, negative = inhibition
COC(=O)COc1ccc2c(-c3cccc([N+](=O)[O-])c3)cc(=O)oc2c1 | inactive | 
Cc1ccccc1CN1CCN(CC(=O)NCCCN2CCN(c3ccc(F)cc3)CC2)C1=O | 6.31 µM (active) | 
COc1ccc(-n2c(N)c(C(=O)NCc3ccco3)sc2=S)cc1 | inactive | 
CC(C)C12CC[C@@]3(CC[C@H]4[C@@](C)(CCC[C@]4(C)C(=O)O)[C@@H]3C1)[C@@H](CN)C2 |  | 6.15% [at 11.4 µM] (inactive)
CN(C)CCN1C(=O)C(O)=C(C(=O)c2cc3ccccc3o2)C1c1ccccn1 (stereo not given) | inactive | 
COc1cccc(-c2nc(NCCN3CCOCC3)c3ccccc3n2)c1 | 12.6 µM (active) | 
CCOCCCn1cnc2c(c1=O)c1nc3ccccc3nc1n2-c1ccccc1 | inactive | 
Nc1nc(SCc2ccc([N+](=O)[O-])cc2)c2ncn([C@@H]3O[C@@H](CO)[C@@H](O)[C@H]3O)c2n1 | inactive | 
CCN1CCCC1CNC(=O)C(=O)Nc1ccc(OC)cc1 (stereo not given) | inactive | 
N#Cc1cccc(-c2ccc3ncnc(N4CCNCC4)c3c2)c1 | inactive | 
CN(C)c1ccc(-c2ccc3ncnc(N(C)C)c3c2)cc1 | inactive | 
O=C(CCS(=O)(=O)c1cccs1)N1CCN(c2ccc(F)cc2)CC1 | 20 µM (active) | 
O=C(CSc1nc2ccccc2o1)N1c2ccccc2Sc2ccc(Cl)cc21 | inactive | 
Cc1ccc(C(=O)CNc2nc3c(c(=O)[nH]c(=O)n3C)n2Cc2ccccc2)cc1 | inactive | 
O=C(NCCO)c1cc2c(s1)CCC2 | inactive | 
N#Cc1c(-c2ccccc2)cc(C2CC2)nc1SCC(=O)c1cccs1 | inactive | 
C=C(NC(=O)C(=C)NC(=O)c1csc(C2=N[C@@H]3c4csc(n4)[C@@H]4NC(=O)c5csc(n5)[C@@H]([C@](C)(O)[C@H](C)O)NC(=O)[C@@H]5CSC(=N5)/C(=C/C)NC(=O)[C@@H]([C@H](C)O)NC(=O)c5csc(n5)[C@]3(CC2)NC(=O)[C@@H](C)NC(=O)C(=C)NC(=O)[C@@H](C)NC(=O)[C@@H]([C@@H](C)CC)N[C@H]2C=Cc3c([C@H](C)O)cc(nc3[C@@H]2O)C(=O)O[C@H]4C)n1)C(N)=O |  | -0.464% [at 25.6 µM] (inactive)
COCC(=O)N1CCC2(CC1)CCN(C(=O)Nc1cccc(F)c1)CC2 | inactive | 
COC(=O)[C@@]1(Cc2ccc(F)cc2)[C@H]2c3cc(C(=O)N4CCCC4)n(CCc4c[nH]c5ccccc45)c3C[C@H]2CN1C(=O)c1ccccc1 | inactive | 
N[C@H](CCCP(=O)(O)O)C(=O)O | inactive | 
CCNc1ncc2nc(C)c(=O)n(Cc3cccs3)c2n1 | inactive | 
O=C(O)c1cccc(SSc2cccc(C(=O)O)c2)c1 |  | -12% [at 11.4 µM] (inactive)
CCOC(=O)C1=C(N)n2c(s/c(=C/c3ccccc3)c2=O)=C(C(=O)OCC)C1c1ccccc1 (stereo not given) | inactive | 
Cc1nn(-c2ccc(Cl)cc2)c2sc(C(=O)c3c(N)n(C)c(=O)n(C)c3=O)cc12 | inactive | 

Compound | AC50 | activity, negative = inhibition
Cc1ccc(C(=O)Nc2cccc(-c3cnc4ccccc4n3)c2)cc1 | inactive | 
C=CCOc1ccc(CNC(C)(C)CO)cc1OC | 1.41 µM (active) | 
COCCn1c(=O)c(-c2cccs2)nc2cnc(OC)nc21 | inactive | 
O=C(O)CCCC[C@H]1CCSS1 | inactive | 
CC(C)(C)NC[C@H](O)COc1cccc2c1CCCC2=O | inactive | 
O=C(CCn1c(=O)[nH]c2ccsc2c1=O)Nc1ccc(F)c(F)c1 | inactive | 
O=C(Cc1ccc(Cl)cc1)Nc1cccc(-c2nnc(-c3ccco3)o2)c1 | inactive | 
COCCn1c(=O)c(C)nc2cnc(N3CCN(C)CC3)nc21 | inactive | 
CN(C)CCn1c(C(=O)O)cc2ccccc21 | inactive | 
NS(=O)(=O)c1cc(C(=O)O)c(O)c2ccccc12 |  | 0.979% [at 11.4 µM] (inactive)
CC1=C(\C=C/C(C)=C/C=C\C(C)=C\C(=O)O)C(C)(C)CCC1 | inactive and 2 µM (active) | 
N#CC(C#N)=C(N)/C(C#N)=C/c1ccc(O)cc1 | inactive | 
O=C(NCc1ccccc1)C(c1ccncc1)N(C(=O)c1csnn1)C1CC1 (stereo not given) | inactive | 
CCOC(=O)N1CCN(S(=O)(=O)c2ccc3[nH]cc(C(=O)O)c(=O)c3c2)CC1 | inactive | 
Cc1ccc2cc(C(=O)O)c(C)nc2c1 | inactive | 
O=C(/C=C/c1ccc2c(c1)OCO2)NCCSCc1cccc(Cl)c1 | 0.355 µM (active) | 
O=C(O)c1cc2c(o1)CCC/C2=N\O | inactive | 
c1c[nH]c(CN2CCOCC2)n1 |  | -10.1% [at 11.4 µM] (inactive)
CC1=C(C(=O)Nc2ccccc2)C(c2ccco2)NC(=S)N1 (stereo not given) | inactive | 
CC12CC[C@@H]3c4ccc(OP(=O)(O)O)cc4CCC3C1CCC2=O (stereo not given in full) |  | 0.651% [at 11.4 µM] (inactive)
O=C(O)C(Cc1cccs1)C(=O)O |  | 21.5% [at 11.4 µM] (inactive)
CC(C)CC(c1nnnn1C(C)C)N1CCN(c2ccccc2)CC1 (stereo not given) | inactive | 
O=C(c1cnccn1)N1CCC2(CC1)CN(Cc1cc(C(F)(F)F)cc(C(F)(F)F)c1)C2 | 0.398 µM (active) | 
Cc1cc(C(F)(F)F)nn1CC(=O)Nc1cccnc1 | 12.6 µM (active) | 

Compound | AC50 | activity, negative = inhibition
CC(=O)n1nc(-c2ccco2)nc1N | inactive | 
COc1ccc(CNc2ccnc(-c3ccc(N(C)C)cc3)n2)c(OC)c1 | 12.6 µM (active) | 
C[C@@H](C(=O)Nc1ccc2ccccc2c1)[C@H]1C[C@]1(C)[C@H](NS(=O)(=O)c1ccc(-c2ccccc2)cc1)c1ccccc1 | 2 µM (active) | 
Cc1cc(CNC(=O)[C@H]2C[C@@H]2[C@H](NP(=O)(c2ccccc2)c2ccccc2)c2ccccc2)nn1C | inactive | 
O=C1c2ccccc2C(=O)c2c(NC3CCCCC3)ccc(Nc3ccc(S(=O)(=O)O)cc3)c21 |  | -10.8% [at 11.4 µM] (inactive)
N[C@@H](Cc1cc(CP(=O)(O)O)cc(-c2ccccc2Cl)c1)C(=O)O | inactive | 
CN1CCC[C@@H](CC2c3ccccc3Sc3ccccc32)C1 | 0.316 µM (active) | 
CS(=O)(=O)Nc1ccc([N+](=O)[O-])cc1Oc1ccccc1 | inactive | 
Cc1ccc(Cl)c(Nc2ccccc2C(=O)O)c1Cl | inactive | 
COc1cc(OC)c(C2C(C(=O)O)c3ccccc3C(=O)N2C)cc1OC (stereo not given) | inactive | 
N#C/C(=C\c1ccccc1)c1nc2ncccc2[nH]1 | inactive | 
CC(C)NC[C@@H](O)COc1ccc(CCOCC2CC2)cc1 | inactive | 
CCOC(=O)c1c(C)oc2c1c(C=NC1CCS(=O)(=O)C1)c(O)c1ccccc12 (stereo not given) | inactive | 
CC1(C)C(=O)NC2=C1C(=O)C(=O)c1ccccc12 | 2.51 µM (active) | 
O=C(c1cnccn1)N1CCC2(CC1)CN(c1ccccc1)C2 | inactive | 
CCNc1ncc2nc(-c3cccs3)c(=O)n(Cc3cccs3)c2n1 | inactive | 
Cc1sc(N)c(C(=O)c2cccc(C(F)(F)F)c2)c1C | inactive | 
COCC(=O)N1CCC2(CC1)CN(Cc1cc(C(F)(F)F)cc(C(F)(F)F)c1)C2 | inactive | 
COc1cccc2cc(NC(=O)C3CCCCC3)c(=O)oc12 | inactive | 
C=CCOc1ccc(CNC(C)(C)CO)cc1OCC | 1.41 µM (active) | 
O[C@@](CCN1CCCCC1)(c1ccccc1)C1CCCCC1 | 5.01 µM (active) and 1.26 µM (active) | 
C[C@@H]1CCCC(CC(=O)O)(CC(=O)O)C1 |  | 0.077% [at 11.4 µM] (inactive)
COc1ccc(NC(=O)N2CC[C@@]3(CCCN(C(=O)c4c(C)noc4C)C3)C2)cc1 | inactive | 

Source: PubChem BioAssay AID1851 (National Center for Advancing Translational Sciences (NCATS), 2009)
